The values below come from PubChem BioAssay (NCATS).

The nature of experiment [1]: qHTS for Inhibitors of the Functional Ribonucleoprotein Complex (vRNP) of Lassa (LASV) Arenavirus: LASV Primary Screen - GLuc reporter signal (AID 1347082; calls by dose curve; tested in HEK293 reporter line; note: nearly all actives have a fitted effect of over 60% in size). A general note: qHTS replaces the single test concentration by a dilution series.
Experiment [2] is described as follows: qHTS for Inhibitors of the Functional Ribonucleoprotein Complex (vRNP) of Lassa (LASV) Arenavirus: Viability assay - alamar blue signal for LASV Primary Screen (AID 1347083; calls by dose curve; tested in HEK293 reporter line; note: nearly all actives have a fitted effect of over 80% in size).
Experiment [3] can be described thus: qHTS for Inhibitors of the Functional Ribonucleoprotein Complex (vRNP) of Lymphocytic Choriomeningitis Arenaviruses (LCMV): Viability assay - alamar blue signal for LCMV Primary Screen (AID 1347085; calls by dose curve; tested in HEK293 reporter line; note: nearly all actives have a fitted effect of over 80% in size).
Experiment [4] has as its target Nucleoprotein (Lymphocytic choriomeningitis virus (strain Armstrong)) (UniProt P09992). As to the kind of experiment: qHTS for Inhibitors of the Functional Ribonucleoprotein Complex (vRNP) of Lymphocytic Choriomeningitis Arenaviruses (LCMV): LCMV Primary Screen - GLuc reporter signal (AID 1347086). Note: nearly all actives have a fitted effect of over 70% in size.

Inconclusive results are not listed. Unmarked numbers belong to inactive results. Activity calls are given as the source filed them. Unless noted, calls come from the whole dose curve.
Potency is the fitted concentration of half-maximal effect.

Sequence of Nucleoprotein (Lymphocytic choriomeningitis virus (strain Armstrong)) (P09992 whole entry, looked up): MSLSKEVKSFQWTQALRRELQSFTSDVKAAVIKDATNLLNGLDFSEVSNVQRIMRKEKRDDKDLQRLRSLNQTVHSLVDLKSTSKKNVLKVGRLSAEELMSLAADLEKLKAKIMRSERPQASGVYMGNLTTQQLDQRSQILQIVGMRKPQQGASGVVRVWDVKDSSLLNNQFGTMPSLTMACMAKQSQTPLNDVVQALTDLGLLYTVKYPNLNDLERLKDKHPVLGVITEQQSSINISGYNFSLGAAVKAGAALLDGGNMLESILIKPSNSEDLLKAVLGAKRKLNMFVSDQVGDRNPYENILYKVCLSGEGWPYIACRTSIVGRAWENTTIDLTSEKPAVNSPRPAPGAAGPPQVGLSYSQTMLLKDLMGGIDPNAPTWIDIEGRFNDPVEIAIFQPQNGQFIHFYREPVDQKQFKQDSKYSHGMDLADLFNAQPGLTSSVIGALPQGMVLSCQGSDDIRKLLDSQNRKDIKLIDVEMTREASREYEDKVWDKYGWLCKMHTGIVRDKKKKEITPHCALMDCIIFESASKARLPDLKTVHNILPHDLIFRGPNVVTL

In the case of `CC(C)CNC(=O)/C=C/C=C/CCCCCC/C=C/c1ccc2c(c1)OCO2`, the Potency entry in experiment [1], in experiment [2], in experiment [3] and in experiment [4] was “inactive” in each case.
Regarding `COc1ccc2c(=O)c(-c3ccc(OC)c(OC)c3)coc2c1`, the Potency entry in experiment [1], in experiment [2], in experiment [3] and in experiment [4] was “inactive” throughout.
Regarding `CC/C=C\CCCCO`, the Potency result in experiment [1], in experiment [2], in experiment [3] and in experiment [4] was “inactive” throughout.
Consider `CC(C)=CC(=O)O[C@@H]1Cc2cc3ccc(=O)oc3cc2OC1(C)C`, for which the Potency result in experiment [1], in experiment [2], in experiment [3] and in experiment [4] was “inactive” in each case.
As for `C/C=C(\C)C(=O)O[C@H]1CC(C)=C2C(=O)C=C(C)C2[C@@H]2OC(=O)[C@@](C)(OC(=O)C=C(C)C)C21` (stereo partly specified), the Potency result in experiment [1], in experiment [2], in experiment [3] and in experiment [4] was “inactive” in each case.
Consider `O=C1CCCCCCCCCCCCCCO1`, for which the Potency entry in experiment [1], in experiment [2], in experiment [3] and in experiment [4] was “inactive” throughout.
Turning to `CC(=O)OC[C@H]1O[C@@H](Oc2cc(O)cc3oc(-c4ccc(O)cc4)cc(=O)c23)[C@H](O[C@@H]2O[C@@H](C)[C@H](O)[C@@H](O)[C@H]2O)[C@@H](O)[C@@H]1O`, the Potency entry in experiment [1], in experiment [2], in experiment [3] and in experiment [4] was “inactive” in each case.
As for `C[C@@H]1C(=O)O[C@@H]2CC34[C@H]5C[C@@H](C(C)(C)C)C36[C@H](OC(=O)[C@@H]6O)OC4(C(=O)O5)[C@@]12O` (stereo partly specified), the Potency result in experiment [1], in experiment [2], in experiment [3] and in experiment [4] was “inactive” each time.
For the molecule `Cc1nn(-c2ccccc2)c(C)c1/C=N/N1CCN(Cc2ccccc2)CC1`, the Potency entry in experiment [1], in experiment [2], in experiment [3] and in experiment [4] was “inactive” each time.
On to `CC1=C[C@H](O)CC(C)(C)[C@H]1/C=C/C(C)=C/C=C/C(C)=C/C=C/C=C(C)/C=C/C=C(C)/C=C/C1=C(C)C[C@@H](O)CC1(C)C`, for which the Potency entry in experiment [1], in experiment [2], in experiment [3] and in experiment [4] was “inactive” in each case.
As to `CC(=O)OC[C@]1(OC(C)=O)C[C@@]23CC[C@H]4[C@@](C)(CCC[C@@]4(C)C(=O)O)[C@@H]2CC[C@@H]1C3`, the Potency entry in experiment [1], in experiment [2], in experiment [3] and in experiment [4] was “inactive” each time.
For the molecule `O=C1C=C(C2OC(CO)C(O)C2O)C(=O)N1` (stereo unspecified), the Potency entry in experiment [1], in experiment [2], in experiment [3] and in experiment [4] was “inactive” throughout.
For the molecule `COc1cc(C2c3cc4c(c(O)c3CC3COC(=O)C32)OCO4)cc(OC)c1O` (stereo unspecified), the Potency result in experiment [1], in experiment [2], in experiment [3] and in experiment [4] was “inactive” each time.
On to `CN1C(=O)[C@@H]2C[C@@]3([C@@]45C[C@H]6C(=O)N(C)[C@@H](Cc7ccccc7)C(=O)N6[C@@H]4Nc4ccccc45)c4ccccc4N[C@H]3N2C(=O)[C@@H]1Cc1ccccc1`, for which the Potency entry in experiment [1], in experiment [2], in experiment [3] and in experiment [4] was “inactive” each time.
As to `O=C(O)CCc1ccccc1`, the Potency result in experiment [1], in experiment [2], in experiment [3] and in experiment [4] was “inactive” throughout.
With `COc1c(C(=O)/C=C/c2ccccc2)ccc2c1C=CC(C)(C)O2`, the Potency entry in experiment [1], in experiment [2], in experiment [3] and in experiment [4] was “inactive” each time.
`COc1ccc(/C=C/C(=O)c2c(OC)cc(O)cc2OC)cc1`: the Potency entry in experiment [1], in experiment [2], in experiment [3] and in experiment [4] was “inactive” each time.
Regarding `CC(=O)OCC=C(C)C`, the Potency entry in experiment [1], in experiment [2], in experiment [3] and in experiment [4] was “inactive” each time.
Take `Cc1c(O[C@@H]2O[C@H](CO)[C@@H](O)[C@H](O)[C@H]2O)c(CO)c(O[C@@H]2O[C@H](CO)[C@@H](O)[C@H](O)[C@H]2O)c2c1O[C@@H](c1ccccc1)C[C@@H]2O`: the Potency entry in experiment [1], in experiment [2], in experiment [3] and in experiment [4] was “inactive” throughout.
For `C=CC(=O)Nc1cccc(Nc2nc(NC3CCC(N(C)C)CC3)nc3c2ncn3C(C)C)c1` (stereo unspecified), the Potency was 2170 nM (active) in experiment [1], 968 nM (active) in experiment [2], 544 nM (active) in experiment [3] and 863 nM (active) in experiment [4].
In the case of `CC(C)CCCC(C)CCO` (stereo unspecified), the Potency result in experiment [1], in experiment [2], in experiment [3] and in experiment [4] was “inactive” throughout.
As for `CC/C=C\CCCCCCCCCCOC(C)=O`, the Potency result in experiment [1], in experiment [2], in experiment [3] and in experiment [4] was “inactive” throughout.
As to `CC1(C)O[C@@H]2C[C@@H]3[C@H]4C[C@@H](F)C5=CC(=O)C=C[C@]5(C)[C@@]4(F)[C@@H](O)C[C@]3(C)[C@]2(C(=O)CO)O1`, the Potency entry in experiment [1], in experiment [2], in experiment [3] and in experiment [4] was “inactive” each time.
As to `CCCCCCCCCC(=O)OCC`, the Potency entry in experiment [1], in experiment [2], in experiment [3] and in experiment [4] was “inactive” in each case.
For the molecule `NCCCCCN`, the Potency result in experiment [1], in experiment [2], in experiment [3] and in experiment [4] was “inactive” throughout.
As for `COc1ccc2cc1Oc1ccc(cc1)CC1c3cc(c(OC)cc3CCN1C)Oc1c(OC)c(OC)c(OC)c3c1C(C2)N(C)CC3` (stereo unspecified), the Potency entry in experiment [1], in experiment [2], in experiment [3] and in experiment [4] was “inactive” in each case.
In the case of `O=C1NC(=O)C(Cc2ccc(O)cc2)N1` (stereo unspecified), the Potency result in experiment [1], in experiment [2], in experiment [3] and in experiment [4] was “inactive” in each case.
With `COc1cc2c3c(c1OC)-c1cc(O)ccc1CC3NCC2` (stereo unspecified), the Potency entry in experiment [1], in experiment [2], in experiment [3] and in experiment [4] was “inactive” each time.
For `O=C1CC(c2ccc(O[C@@H]3OC(CO)[C@@H](O)C(O)C3O)cc2)Oc2cc(O)ccc21` (stereo partly specified), the Potency result in experiment [1], in experiment [2], in experiment [3] and in experiment [4] was “inactive” each time.
